Reference: PubChem BioAssay AID504465 (National Center for Advancing Translational Sciences (NCATS), 2011)
Among all 2,100 compounds or so, about 210 (10%) were called active. About 53% were inconclusive and are not listed. Calls come from the whole dose curve; as a rule, active = well fitted inhibition curve with a large enough effect; inconclusive = small, poorly fitted or top-dose-only effect, or effect the other way; inactive = no such curve, though single readings can be large or run the other way. Some of the results follow.
Potency is the fitted concentration of half-maximal effect.

Test: IN Cell qHTS Assay for Inhibitors of the mTORC1 Signaling Pathway in MEF (Tsc2-/-, p53-/-) Cells: Sytravon; note: nearly all actives have a fitted effect of over 60% in size
Conditions: phospho-rpS6 immunofluorescence, 24 h; series mostly up to 38.3 µM; activity, negative = inhibition: at the top concentration
Outline: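 Immunofluorescence of rpS6 phosphorylation (Ser235/236) in mouse embryonic fibroblasts lacking Tsc2 and p53, after 24 h compound exposure; Hoechst-normalized signal imaged, each well scored as % active cells relative to rapamycin (7.5 nM) and DMSO controls.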
With `Cc1cc(C)cc(OCC(=O)Nc2ccc(-c3nc4ncccc4o3)cc2C)c1` the “activity, negative = inhibition” value was -21.9% (inactive). For `CCSc1ncc(Cl)c(C(=O)Nc2ccc(S(=O)(=O)N3CCCCC3CC)cc2)n1` (stereo not given), the “activity, negative = inhibition” value was -7.02% (inactive). For `Cc1ccc(CNC(=O)Cn2c(SCC(=O)Nc3ccc(F)cc3)nc3ccccc32)cc1`, the Potency was 5.21 µM (active). With `O=C(CC1(O)C(=O)N(CCc2ccccc2)c2ccc(Br)cc21)c1ccccc1O` (stereo not given) the Potency was 20.7 µM (active). For `O=C(Nc1ccc(F)cc1F)N1CCN(c2ccc(Cl)c(Cl)c2)CC1`, the “activity, negative = inhibition” value was -14.8% (inactive). In the case of `COc1cccc(C2CC(=O)Nc3cc4c(cc32)OCCO4)c1OC` (stereo not given), the “activity, negative = inhibition” value is reported as -21.4% (inactive). For `COc1ccc(Cl)cc1NC(=O)c1c(NCc2cccnc2)sc2c1CCC(C)C2` (stereo not given), the “activity, negative = inhibition” value was 0% (inactive). In the case of `COc1cccc(Nc2sc(C(=O)c3ccc(F)cc3)c(N)c2C(=O)NCc2ccc(C)cc2)c1`, the “activity, negative = inhibition” value is reported as 0% (inactive). In the case of `Cc1ccc(C)c(CN2C(=O)c3ccccc3S(=O)(=O)c3ccc(C(=O)NCCCN4CCCC(C)C4)cc32)c1` (stereo not given), the Potency is reported as 5.21 µM (active). For `COc1cccc(CNC(=O)C2Cc3cc(S(=O)(=O)N4CCCCCC4)ccc3N2C(C)=O)c1` (stereo not given), the “activity, negative = inhibition” value was 0% (inactive). For `COc1ccc(OC)c(NC(=O)CN2C(=O)COc3ccc(S(=O)(=O)NC4CCCC4)cc32)c1`, the “activity, negative = inhibition” value was 0% (inactive). For `Cc1c(Cl)ccc2sc(NC(=O)c3ccc(S(=O)(=O)N4CCCc5ccccc54)cc3)nc12`, the “activity, negative = inhibition” value was -20.5% (inactive). With `Cc1oc2ccc(O)c(CN3CCC(C)CC3)c2c1C(=O)Nc1ccccc1` the Potency was 5.21 µM (active). With `CCC(C(=O)N1CCN(c2cc(Cl)ccc2C)CC1)n1nc(C)c2sc3ccccc3c2c1=O` (stereo not given) the “activity, negative = inhibition” value was -11.9% (inactive). In the case of `COc1c(C)cc(Br)cc1C(=O)Nc1ccc(-c2nc3ncccc3o2)cc1`, the “activity, negative = inhibition” value is reported as 3.45% (inactive). In the case of `COc1ccc(-c2ccc3c(N)c(C(=O)Nc4ccc(C(F)(F)F)cc4)sc3n2)cc1OC`, the Potency is reported as 0.233 µM (active). In the case of `Cc1cc(N2CCN(C)CC2)nc2ccc(NC(=O)c3ccc(C(C)(C)C)cc3)cc12`, the Potency is reported as 1.85 µM (active). For `Cc1ccc(CNC(=O)Cn2cc(S(=O)(=O)Cc3ccccc3F)c3ccccc32)cc1`, the Potency was 18.5 µM (active). In the case of `Cc1cc(C)c(NC(=O)Cn2cc(S(=O)(=O)Cc3ccccc3F)c3ccccc32)c(C)c1`, the “activity, negative = inhibition” value is reported as -29.4% (inactive). In the case of `CC1CCCN(CCCNC(=O)c2cc(Sc3ccc(F)cc3)nc3ccccc23)C1` (stereo not given), the “activity, negative = inhibition” value is reported as 6.25% (inactive). With `O=C(Nc1ccc(F)cc1F)c1noc2c1CCc1ccccc1-2` the “activity, negative = inhibition” value was 19.6% (inactive). For `Cc1cncn1CCc1nc2c3ccccc3nc(SCC(=O)Nc3ccccc3F)n2n1`, the “activity, negative = inhibition” value was -18.2% (inactive). With `COc1ccc2c(c1)CC(C(=O)Nc1cc(Cl)ccc1C)CO2` (stereo not given) the “activity, negative = inhibition” value was -4.95% (inactive). In the case of `CCOC(=O)c1c(NC(=O)c2ccc(S(=O)(=O)N3CCC(C)CC3)cc2)sc2c1CCN(CC)C2`, the “activity, negative = inhibition” value is reported as 6.25% (inactive). In the case of `CCC1CN(C(=O)N2CCC(C(=O)NCCN(CC)CC)CC2)c2ccccc2O1` (stereo not given), the “activity, negative = inhibition” value is reported as -0.799% (inactive). For `COc1ccc(S(=O)(=O)N(Cc2nc(-c3cccc(C)c3)no2)C2CCCCC2)cc1`, the “activity, negative = inhibition” value was -8.71% (inactive). In the case of `Cc1ccc2c(CNCCc3ccc(Cl)cc3)c(C(=O)O)n(Cc3ccc(F)cc3)c2c1`, the “activity, negative = inhibition” value is reported as -16.1% (inactive). With `CCc1cnc2c(c1SCC(=O)NCc1ccccc1)c(=O)n(C)c(=O)n2C` the “activity, negative = inhibition” value was 0.735% (inactive). For `COc1cccc(C(=O)CC2(O)C(=O)N(Cc3ccccc3)c3ccccc32)c1` (stereo not given), the “activity, negative = inhibition” value was -15.2% (inactive). With `COc1ccc(N2CC(c3nc(-c4cc(OC)c(OC)c(OC)c4)no3)CC2=O)cc1Cl` (stereo not given) the “activity, negative = inhibition” value was -1.67% (inactive). In the case of `CCOC(=O)Cn1c(=O)n(C2CCCCC2)c2nc(-c3cccc(C)c3)nc(C(N)=O)c21`, the “activity, negative = inhibition” value is reported as -0.928% (inactive). In the case of `COc1cc2c(cc1OC)n(CC(=O)c1ccc(F)cc1)c(=O)n1nc(CCn3nc(C)cc3C)nc21`, the “activity, negative = inhibition” value is reported as -8.82% (inactive). In the case of `COc1ccccc1Nc1nn2c(=O)c3ccc(C(=O)NCCC4=CCCCC4)cc3nc2s1`, the “activity, negative = inhibition” value is reported as -95.7% (inactive). With `COc1ccc(Cn2c(C(=O)O)c(CNCc3ccccc3F)c3ccc(OC)cc32)cc1` the “activity, negative = inhibition” value was -12.4% (inactive). With `COc1cc2c(cc1OC)n(CC(=O)Nc1ccc(C)cc1C)c(=O)n1nc(-c3ccccc3)nc21` the “activity, negative = inhibition” value was -81.9% (inactive). With `COc1cc(C2CC(=O)c3c([nH]c(C(=O)OC4CCCCC4)c3C)C2)cc(OC)c1OC` (stereo not given) the “activity, negative = inhibition” value was -21.9% (inactive). In the case of `COc1ccc(CCNC(=O)c2ccc3c(c2)N=C(C)c2cc(C)ccc2S3)cc1OC`, the “activity, negative = inhibition” value is reported as -12% (inactive). In the case of `O=C(NCc1ccccc1Cl)c1nnc(Cc2cccc(F)c2)o1`, the “activity, negative = inhibition” value is reported as -10.8% (inactive). In the case of `Cc1cc(C)c(Nc2ncnc3c2cnn3C)c(C)c1`, the “activity, negative = inhibition” value is reported as 6.25% (inactive). For `CCCN(CCC)CC(O)Cn1cc(/C=C/C(=O)c2ccc(OCC)cc2)c2ccccc21` (stereo not given), the Potency was 14.7 µM (active). With `Cc1cccc(-n2cnc3cc(C(=O)NC4CCCCCC4)ccc32)c1` the “activity, negative = inhibition” value was -13.7% (inactive). In the case of `CCC1CN(C(=O)NCc2ccccc2)c2cc(C)ccc2O1` (stereo not given), the “activity, negative = inhibition” value is reported as -10.1% (inactive). With `COc1ccc(CCNC(=O)CCn2c(=O)c3ccccc3n(Cc3ccccc3C)c2=O)cc1OC` the “activity, negative = inhibition” value was 11.2% (inactive). For `O=C(CCn1cnc2onc(-c3ccc(F)cc3)c2c1=O)Nc1ccc(F)c(Cl)c1`, the “activity, negative = inhibition” value was 1.08% (inactive). With `CCc1ccc(NC(=O)CSc2nc3n[nH]c(C)c3c(=N)n2-c2ccc(C)cc2)cc1` the “activity, negative = inhibition” value was 0% (inactive). In the case of `COc1ccc(NC(=O)CCn2cnc3onc(-c4ccc(F)cc4)c3c2=O)cc1OC`, the “activity, negative = inhibition” value is reported as -9.75% (inactive). In the case of `CCOC(=O)c1c(C)[nH]c(CCC(=O)Nc2cc(C)cc(C)c2)c1C`, the “activity, negative = inhibition” value is reported as -3.85% (inactive). With `CCOC(=O)c1c(C)oc2ncnc(N3CCN(c4cccc(Cl)c4)CC3)c12` the “activity, negative = inhibition” value was -8.26% (inactive). In the case of `COc1ccc(NC(=O)c2c(C)oc3ccc(O)c(CN4CCCCCC4)c23)cc1`, the “activity, negative = inhibition” value is reported as -14.3% (inactive). In the case of `COc1ccccc1N1CCN(CC(O)COc2ccc(C)cc2C(C)(C)C)CC1` (stereo not given), the “activity, negative = inhibition” value is reported as 15.3% (inactive). For `CCc1ccc(CNC(=O)Cn2nc(-c3ccc(C)cc3)ccc2=O)cc1`, the “activity, negative = inhibition” value was 6.25% (inactive). In the case of `COc1ccc2c(c1)c(=O)c(S(=O)(=O)c1ccc(Cl)cc1)cn2C`, the “activity, negative = inhibition” value is reported as -15.6% (inactive). In the case of `CCCCS(=O)(=O)c1nc(-c2ccc(Br)cc2)cc(-c2ccccc2)c1C#N`, the Potency is reported as 3.29 µM (active). With `COc1ccc(/C=C/c2nc(C#N)c(NC3CCCCC3)o2)cc1OC` the “activity, negative = inhibition” value was -11.3% (inactive). With `Cc1[nH]n2c(=O)cc(-c3ccc(Cl)cc3)nc2c1-c1ccccc1` the “activity, negative = inhibition” value was -21.5% (inactive). For `O=C(Nc1ccc(C(F)(F)F)cc1)c1cc(S(=O)(=O)NC2CCCCCC2)ccc1F`, the “activity, negative = inhibition” value was 6.25% (inactive). In the case of `O=C(Nc1cc(Cl)cc(Cl)c1)c1ccc(F)c(S(=O)(=O)N2CCCCCC2)c1`, the “activity, negative = inhibition” value is reported as 6.25% (inactive). For `CC1=C(C(=O)Nc2ccccc2)C(c2cccnc2)n2nc(SCc3ccccc3F)nc2N1` (stereo not given), the “activity, negative = inhibition” value was 4.84% (inactive). In the case of `CC(C)S(=O)(=O)c1oc(-c2cccs2)nc1S(=O)(=O)c1ccc(F)cc1`, the Potency is reported as 0.927 µM (active). In the case of `Cc1cc(C)c2c(NC(=O)c3ccccc3Cl)c(C(=O)Nc3ccc(C)c(C)c3)sc2n1`, the Potency is reported as 1.65 µM (active).
